Structures are written as SMILES. The list shows a part of the results. Records with an inconclusive call do not appear. Values without a mark were called inactive. Activity calls are given as the source filed them. The call rests on the fitted dose curve; in most records, active means well fitted inhibition curve with a large enough effect; inconclusive means small, poorly fitted or top-dose-only effect; inactive means no such curve, though single readings can be large or run the other way.
On the % scale 0 is the no-effect control and ±100 the full control effect; potency means the concentration at half of the fitted maximal effect.

Sequence of RecQ-like DNA helicase BLM (Homo sapiens) (P54132 whole entry, looked up): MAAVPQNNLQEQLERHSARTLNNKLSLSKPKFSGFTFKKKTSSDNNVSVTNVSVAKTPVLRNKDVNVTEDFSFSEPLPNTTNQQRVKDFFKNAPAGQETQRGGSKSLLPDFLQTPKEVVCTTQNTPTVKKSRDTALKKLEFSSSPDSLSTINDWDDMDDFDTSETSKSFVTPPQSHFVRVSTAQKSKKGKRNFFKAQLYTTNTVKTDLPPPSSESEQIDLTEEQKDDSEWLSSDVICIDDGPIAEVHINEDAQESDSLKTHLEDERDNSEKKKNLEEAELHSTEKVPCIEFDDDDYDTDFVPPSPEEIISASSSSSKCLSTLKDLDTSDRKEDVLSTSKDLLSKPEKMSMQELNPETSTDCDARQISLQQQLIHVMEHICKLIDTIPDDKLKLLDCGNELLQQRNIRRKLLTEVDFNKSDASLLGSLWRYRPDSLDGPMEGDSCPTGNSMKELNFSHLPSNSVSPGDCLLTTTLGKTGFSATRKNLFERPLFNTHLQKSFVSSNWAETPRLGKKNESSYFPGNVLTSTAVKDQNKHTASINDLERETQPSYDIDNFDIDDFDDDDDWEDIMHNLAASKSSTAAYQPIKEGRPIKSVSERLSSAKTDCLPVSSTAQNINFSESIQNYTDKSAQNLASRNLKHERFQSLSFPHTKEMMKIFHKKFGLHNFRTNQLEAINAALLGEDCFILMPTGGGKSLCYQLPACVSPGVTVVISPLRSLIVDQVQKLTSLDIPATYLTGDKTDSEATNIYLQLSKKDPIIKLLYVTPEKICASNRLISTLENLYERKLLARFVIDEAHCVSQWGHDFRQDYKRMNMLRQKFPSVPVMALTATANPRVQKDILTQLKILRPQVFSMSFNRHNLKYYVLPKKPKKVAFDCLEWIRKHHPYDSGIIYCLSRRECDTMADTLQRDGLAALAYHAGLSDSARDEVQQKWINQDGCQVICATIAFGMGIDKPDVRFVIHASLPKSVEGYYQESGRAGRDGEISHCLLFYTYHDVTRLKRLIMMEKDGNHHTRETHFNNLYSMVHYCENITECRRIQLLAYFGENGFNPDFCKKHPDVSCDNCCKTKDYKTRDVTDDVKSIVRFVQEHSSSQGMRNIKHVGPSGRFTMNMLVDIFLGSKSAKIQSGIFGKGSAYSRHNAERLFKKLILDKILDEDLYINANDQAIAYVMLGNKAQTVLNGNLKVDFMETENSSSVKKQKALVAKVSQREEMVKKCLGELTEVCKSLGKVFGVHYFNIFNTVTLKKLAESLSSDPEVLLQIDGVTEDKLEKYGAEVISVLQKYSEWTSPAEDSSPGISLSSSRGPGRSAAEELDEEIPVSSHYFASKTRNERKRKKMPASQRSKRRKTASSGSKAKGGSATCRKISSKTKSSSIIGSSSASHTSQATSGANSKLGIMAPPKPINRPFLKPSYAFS

This assay deals with RecQ-like DNA helicase BLM (Homo sapiens) (UniProt P54132). Nature of the assay: qHTS Confirmation Assay for Inhibitors of Bloom's syndrome helicase (BLM). Further: nearly all actives have a fitted effect of over 45% in size. To be noted: BLM DNA unwinding, fluorescence quenching, biochemical. An excerpt:
Survival of cells and the faithful propagation of the genome depend on elaborate mechanisms of detecting and repairing DNA damage. Treatment of advanced cancer relies on radiation therapy or chemotherapy, which kill cancer cells by causing extensive DNA damage. It is often found, that cancer cells develop resistance to therapy through enhanced activity of DNA repair functions; this has led to an increased interest in developing drugs that interfere with DNA repair, which could sensitize cancer cells to conventional therapy. This validation qHTS assay pertains to human BLM, which is important in resolving abnormal DNA structures formed during replication or homologous recombination. Shutting down the expression of BLM leads to chromosomal instability and higher radiation sensitivity in cultured cells. The validation assay was a fluorescence quenching based kinetic qHTS for BLM Helicase DNA unwinding. The activity was measured as ATP-dependent separation of a 20-bp DNA duplex extended by 30-nt single-stranded tails (forked duplex). The forked DNA substrate was tagged with rhodamine fluorophore (carboxytetramethyl rhodamine, TAMRA) and BHQ-2 (Black Hole Quencher 2) dark quencher. Strand separation results in an increase in the fluorescence of TAMRA (excitation 525 nm, emission 598 nm). This substrate construct operates in a red-shifted region where very few compound library members have been noted to fluoresce (PubChem AIDs 593 and 594). An additional feature of the assay is the inclusion of 2.5 ug/ml poly (dIdC), to reduce interference by compounds such as DNA intercalators, a major source of false inhibitors. Assay Providers: Ian Hickson, University of Oxford Opher Gileadi, Structural Genomics Consortium, University of Oxford Screening Center PI: Austin, C.P. Screening Center: NIH Chemical Genomics Center [NCGC]
Three uL of reaction buffer (25 mM Tris-HCl (pH 8.0), 5 mM NaCl, 2 mM MgCl2, 1mM DTT, 0.01% Tween- 20, and 2.5 ug/ml poly(dI-dC), including enzyme (50 nM BLM), were dispensed into a 1536-well Greiner black assay plate via solenoid-valve based nanoliter dispensers. Compounds (23 nl each in columns 5-48) and control (23 nl each in column 2 as dose-response) were transferred via a Kalypsys pintool equipped with a 1536-pin array. The plates were incubated for 15 min at room temperature, and then 1 ul of substrates (200 nM DNA and 2 mM ATP, final concentrations) was added to start the reaction. The plate was transferred into a ViewLux high-throughput CCD imager where the reaction progress was measured in a discontinuous kinetic mode (two reads spaced 2 hours apart, with intermediate room temperature incubation of the covered assay plate) by using standard red-fluorescence optics (excitation filter 525 nm, emission filter 598 nm). Enzyme-free and vehicle (DMSO) controls were included for signal normalization.
For orientation: Quantitative high-throughput screening tests each substance at several concentrations.
Regarding `CC(C)(O)c1ccccc1CC[C@H](SCC1(CC(=O)O)CC1)c1cccc(/C=C/c2ccc3ccc(Cl)cc3n2)c1`, the Potency was 54.1 µM (active).
Same read-out and setting: the figure for `CN(C(=O)COC(=O)c1cc(-c2ccco2)nc2ccccc12)C1CCS(=O)(=O)C1` (configuration not stated) is 18.2 µM (active); for `COc1ccc(-c2nc3c(c(SCC(=O)Nc4ccc(C(=O)O)cc4)n2)Cc2ccccc2O3)cc1` it is 5.13 µM (active).
For `C=C1c2cccc(OC)c2O[C@H](C(=O)OCC)[C@@H]1CCCCCC`, the max response, negative = inhibition was -13.8%.
Consider `Oc1ccc(N=Cc2sc3ccccc3c2Cl)cc1`, for which the max response, negative = inhibition is -10.8%.
Same read-out and setting: then `CS(=O)(=O)c1ccc2nc(NC(=O)c3ccc(Cl)nc3)sc2c1`, with 0.0289%.
As for `Cc1ccc(-c2nc(SCc3ccc(Br)cc3)n3[nH]c(=O)cc3n2)cc1`, the Potency is 11.5 µM (active).

The record behind these values is PubChem BioAssay AID2585 (National Center for Advancing Translational Sciences (NCATS), 2010).
